RAM network inh: blocks the yeast RAM network. inhibition, % at 50 µM. S. cerevisiae dse1pr::URA3 reporter, 5-FOA growth OD615, 2 d; analog-sensitive cbk1-as2 kinase mutant strain. actives 1.8% (n = 190,000);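 active = inhibition above a set limit, 3 SD over mean compound inhibition, cut at about 8.4% in these data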;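 also: 0% = DMSO-only wells with no growth and 100% = 10 µM 1-NA-PP1 full growth; inhibition rescues growth on 5-FOA so higher OD means more RAM inhibition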
NR1D1 modulator: modulates human Rev-erb alpha binding to DNA; P20393; actives 0.79% (n = 370,000); activity, % at 10 µM; AID 1259318; Rev-erbα–FITC-DNA binding, fluorescence polarization, 90 min;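 active = activity above about 14%, limit read from the data; passing the limit was not always enough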;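 also: 0% = DMSO wells with 35 nM protein and 100% = DMSO wells with 750 nM protein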
Target sequence (P20393 whole entry, looked up): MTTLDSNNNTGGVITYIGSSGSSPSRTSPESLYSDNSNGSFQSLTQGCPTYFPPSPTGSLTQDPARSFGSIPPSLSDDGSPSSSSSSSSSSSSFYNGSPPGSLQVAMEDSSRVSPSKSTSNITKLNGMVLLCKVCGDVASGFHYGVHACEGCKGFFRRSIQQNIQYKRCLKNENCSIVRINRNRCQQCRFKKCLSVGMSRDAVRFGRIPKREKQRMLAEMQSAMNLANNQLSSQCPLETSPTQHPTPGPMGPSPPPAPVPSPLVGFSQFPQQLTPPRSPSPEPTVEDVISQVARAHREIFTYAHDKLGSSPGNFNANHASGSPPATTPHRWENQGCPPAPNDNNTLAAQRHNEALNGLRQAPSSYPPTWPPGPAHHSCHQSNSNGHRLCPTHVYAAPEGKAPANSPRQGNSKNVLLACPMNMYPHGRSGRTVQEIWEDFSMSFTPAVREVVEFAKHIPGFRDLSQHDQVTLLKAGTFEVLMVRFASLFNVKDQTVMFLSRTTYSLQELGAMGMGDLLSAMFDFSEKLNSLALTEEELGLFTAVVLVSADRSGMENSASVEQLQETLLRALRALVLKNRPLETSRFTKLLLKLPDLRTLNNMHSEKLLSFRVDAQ
PG9 binder: binds the HIV-1 gp120 antibody PG9; TR-FRET gp120-PG9 antibody binding; inhibition, % at 6.7 µM; actives 0.43% (n = 360,000); AID 624416; in the data active = inhibition above about 8.5%
SKN-1 inh: blocks SKN-1 activity in C. elegans; C. elegans VP596 Pgst-4::GFP/RFP ratio, acrylamide-induced, 24 h; inhibition, % at 21.8 µM; actives 0.49% (n = 360,000);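 active = interference check ratio from 0.5 to 1.5 plus GFP to RFP signal ratio inhibition reaching or exceeding a fixed threshold, cut at about 30% in these data, passing the limit was not always enough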
EP2 antag: inhibitors of human EP2 prostaglandin E2 receptor | C6 glioma cells expressing human EP2, cAMP TR-FRET; cells stimulated with saturating PGE2 | P43116 | inhibition, % at 25 µM | AID 1422 | actives 0.52% (n = 260,000);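 active = percent inhibition above 40 after rounding to a whole number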;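 also: rat C6 glioma host cells with rolipram phosphodiesterase inhibitor present; the protocol text gives 20 µM as final concentration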
EP2 mod: EP2 receptor (human) modulation. P43116. EP2-expressing cells, cAMP HTRF FRET, PGE2 co-stimulation. induction, % at 25 µM. actives 0.83% (n = 260,000);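 active = compounds whose cAMP rise, as percent of the full-agonist control response, exceeds 60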;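 also: rat C6 glioma line stably carrying human EP2 under a CMV promoter; the protocol text gives 20 µM as final concentration; 100% = response of wells given 1 µM PGE2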
Active calls of the source: *; nt = not tested or not shown. This is a sample that favours compounds with a hit; in the whole collection about 2.9% have one here.

SMILES | RAM network inh | NR1D1 modulator | PG9 binder | SKN-1 inh | EP2 antag | EP2 mod
O=C(CSCCN1C(=O)c2ccccc2C1=O)Nc1ccc2ccccc2c1 | 9.2* | -2.3 | -2.6 | 10.6 | 6.9 | -15.6
COC(=O)CN1C(=O)C(=O)/C(=C(\O)c2ccccc2)C1c1ccc(OC)c(OC)c1 (configuration not stated) | nt | nt | nt | nt | 8.2 | 14.6
Clc1ccc(OCc2nc(-c3ccncc3)no2)c(Br)c1 | -1.4 | 5.8 | -0.3 | 50.6* | nt | -17.1
CCn1c(=O)c(C(=O)NCc2ccc(OC)cc2)c(O)c2ccccc21 | 7.2 | 7.0 | 1.0 | 12.7 | -1.1 | 61.7*
CC(C)OCCCNC(=O)C1CCN(S(=O)(=O)c2ccc(F)cc2)CC1 | nt | nt | nt | nt | 13.2 | 12.0
COC(=O)c1ccc(CSc2nc3ccccc3o2)cc1 | 8.8* | -2.4 | -1.2 | 40.2* | 6.0 | 3.3
Cc1nnc2nc(-c3ccccc3)nc(-c3ccccc3)n12 | nt | -2.5 | -1.9 | 8.6 | 5.9 | 82.2*
CCC1(C)Cc2ccccc2-c2nc3n(c(=O)c21)CCCCC3 (configuration not stated) | 0.1 | 1.0 | -2.4 | -7.0 | 8.9 | 57.2
N#C/C(=C\Nc1ccccc1SC(F)(F)F)c1nc(-c2ccc(Cl)cc2)cs1 | 5.2 | -0.2 | 2.4 | -0.6 | 7.2 | 30.2
CCCn1c(=O)c(C(=O)NCCc2ccc(OC)cc2)c(O)c2ccccc21 | nt | 2.4 | -1.5 | -10.0 | 9.0 | 70.8*
CCn1c(=NC(=O)c2cccc(N3C(=O)CCC3=O)c2)sc2c(C)ccc(OC)c21 | nt | 6.2 | 0.7 | -3.1 | 8.7 | -14.1
Cc1ccc(C(=O)Oc2ccc3ccc(=O)oc3c2)cc1 | nt | -8.1 | 1.8 | 6.3 | nt | nt
Cc1cc(C)n(Cc2ccc(C(=O)NCc3ccco3)o2)n1 | 2.2 | -0.6 | 1.0 | 35.8* | 21.7 | -6.3
CC(=O)c1ccc(NC(=O)C(C)OC(=O)c2ccc(NS(=O)(=O)c3ccc(F)c(F)c3)cc2)cc1 (configuration not stated) | 9.2* | 1.0 | -1.4 | -1.4 | 10.0 | -30.8
O=C(c1cc(C2CC2)nn1-c1ccccc1)N1CCN(Cc2ccccc2)CC1 | nt | -6.8 | -0.1 | 3.8 | nt | nt
Cc1cc(C)nc(NS(=O)(=O)c2ccc(N3C(=O)C4C5C=CC(C5)C4C3=O)cc2)n1 (configuration not stated) | 0.4 | 3.5 | 0.3 | 3.5 | 3.2 | 7.2
Cc1cc(N=O)c(C)cc1O | nt | 2.3 | -6.7 | -10.4 | nt | nt
COc1ccc(-c2oc(/N=C/N3CCOCC3)c(C#N)c2-c2ccc(OC)cc2)cc1 | 9.1* | 2.4 | 0.9 | 28.6 | 8.6 | 4.8
Cc1noc(C)c1C(=O)N1CCN(Cc2ccco2)C[C@@H]1C(C)C | nt | nt | nt | nt | nt | -11.6
CC1=CC2CC1C1C(=O)N(c3ccc(S(=O)(=O)Nc4nc(C)cc(C)n4)cc3)C(=O)C21 (configuration not stated) | 9.8* | -2.9 | -0.7 | -1.1 | 6.3 | 18.2
COc1ccccc1CNC(=O)c1ccc(-c2ccccc2Cl)o1 | 10.0* | 7.4 | 2.5 | -6.9 | 8.9 | -17.6
C=CCNC(=O)C(C#N)c1nc2ccccc2nc1N1CCCCCC1 (configuration not stated) | 9.0* | 0.2 | -1.0 | 12.3 | 22.1 | 41.5
Cc1ccc(-c2cc(-c3n[nH]c(=S)o3)c3ccccc3n2)cc1 | 3.7 | -2.2 | -0.4 | 8.4 | 18.8 | -3.9
O=c1nc(Nc2ccc(OCc3ccccc3)cc2)sc2ncccc12 | 9.3* | 5.6 | -2.4 | -8.5 | 10.6 | -42.1
Cc1ccc(OCCCN2C(=O)C(=O)c3cccc(C)c32)cc1 | 1.5 | -0.8 | -0.5 | 12.1 | 24.0 | 63.5*
SMILES | RAM network inh | NR1D1 modulator | PG9 binder | SKN-1 inh | EP2 antag | EP2 mod
COc1ccc(NC(=O)CSc2nnc(CN3CCOCC3)n2-c2ccccc2)cc1Cl | -0.6 | -3.0 | -2.2 | -3.6 | 5.2 | 6.7
C=CCn1c(SCC(=O)c2cccs2)nc2sc(C)c(C)c2c1=O | 6.5 | 3.3 | -1.3 | 1.0 | 6.5 | -93.0
O=C(CCCCCn1c(=S)[nH]c2cc3c(cc2c1=O)OCO3)N1CCN(C(=O)c2ccco2)CC1 | 2.0 | -1.4 | 11.8* | -20.1 | 2.9 | 12.0
Cc1cc(C)c2[nH]c(=O)c(C(c3nnnn3Cc3ccc(F)cc3)N3CCCCCC3)cc2c1 (configuration not stated) | nt | nt | nt | nt | 13.3 | 68.7*
C=CCn1c(C)cc(C(=O)COC(=O)/C=C/c2ccc(OC)cc2)c1C | 7.7 | -3.4 | -0.8 | 3.1 | 4.4 | -39.3
COc1ccc(Nc2nc3c(C)cccc3cc2C#N)cc1 | 3.9 | 14.0 | 1.7 | 5.8 | 1.5 | 25.0
CCN(CC)C(=O)CSc1nc(C(C)(C)C)nc2ccccc12 | nt | nt | nt | nt | 6.2 | 29.8
COc1nc(Cc2ccc(Cl)cc2)nc2ccccc12 | 0.4 | -4.4 | -2.7 | 20.5 | 4.8 | -23.9
Clc1ccc(CSc2nccn2Cc2ccccc2)cc1 | 3.1 | 1.0 | 0.6 | 37.8* | 11.2 | 12.3
O=C(Nc1ccccc1Cl)C1(c2ccccc2)CC1(Cl)Cl (configuration not stated) | 2.8 | 5.5 | 2.5 | -12.2 | 3.7 | 62.1*
C=CCSc1nc2c(c(=O)n(C)c(=O)n2C)n1Cc1ccccc1Cl | nt | nt | nt | nt | 7.8 | 93.0*
Cc1ccc(-n2nnnc2SCC(=O)NC2CCCc3ccccc32)c(C)c1 (configuration not stated) | 8.5* | 0.6 | -1.9 | -5.5 | 11.5 | -17.0
COC(=O)[C@@H](NC(=O)O[C@@H]1C(=O)c2ccc(OC)cc2O[C@H]1c1cccc(C(F)(F)F)c1)C(C)C | 4.6 | nt | nt | nt | nt | 61.6*
COc1ccc(/C=N/N=C2\SC(CC(=O)O)C(=O)N2c2ccccc2)cc1 (configuration not stated) | 3.8 | -1.1 | 0.8 | -4.9 | 4.7 | -2.3
COCCN1C(=O)C(=O)/C(=C(\O)c2ccc(OC)cc2)C1c1ccc(OC)c(OC)c1 (configuration not stated) | nt | nt | nt | nt | 15.4 | -6.1
CC1CCN(CC(=O)Nc2nn(-c3ccccc3)nc2C(N)=O)CC1 | 0.5 | -1.1 | -0.9 | -9.5 | 7.5 | -24.8
Cc1[nH]n(-c2nc(-c3ccc(Cl)cc3)cs2)c(=O)c1N=Nc1ccc(O)cc1 | 9.8* | -26.3 | -1.3 | 3.0 | 7.7 | -27.8
CCOC(=O)c1c(N)sc2c1CCSC2 | 0.3 | -1.9 | -2.0 | 37.1* | 9.7 | 23.5
Cc1cc(C)c2[nH]c(=O)c(CN(Cc3ccco3)C(c3nnnn3C(C)(C)C)C(C)C)cc2c1 (configuration not stated) | nt | nt | nt | nt | 14.7 | 69.6*
O=C(COC(=O)Cc1cccc2ccccc12)Nc1ccccc1-c1ccccc1 | 10.6* | 6.9 | -0.7 | 2.6 | 7.7 | 37.1
Cn1c(=O)c(Sc2ccccc2)c(O)c2ccccc21 | nt | 4.7 | 0.3 | -2.4 | 15.7 | 37.6
O=c1c2ccccc2nc(SCc2cccc(F)c2)n1C1CCCC1 | 10.6* | 6.2 | -1.3 | 8.2 | 9.0 | 39.5
CCN1/C(=C/c2ccc3cc(C)ccc3[n+]2C)Sc2ccc3sccc3c21 | 3.8 | 11.6 | -34.3 | 57.6 | 45.4* | -59.9
Cn1c(=O)c2c(nc(NCc3ccccc3)n2Cc2ccc(F)cc2)n(C)c1=O | 1.9 | nt | nt | nt | 13.0 | 64.0*
O=C(NCc1ccc2c(c1)OCO2)c1ccc(N2CCCCCC2)c([N+](=O)[O-])c1 | 2.6 | -4.4 | 1.1 | 9.2 | 2.5 | 9.3
CCCOC(=O)c1c(N)sc2c1CCC2 | 0.6 | -2.3 | -1.2 | -13.1 | 9.5 | 16.0
Cc1ccc(C(C)C)c(OCCNC(=O)c2ccccc2O)c1 | nt | -8.5 | -1.7 | -3.6 | nt | nt
